Shown is part of a subset that was picked to be rich in hits.
RORgamma inh: blocks mouse ROR gamma transcriptional activity. Drosophila S2 Gal4-RORgamma UAS-luciferase reporter, 20 h. Potency, µM (titrated, usually from 53.6 µM), for inactives: at the top dose activity change, negative = inhibition, hits mostly inhibitors. hit rate 5.4% among 310,000. AID 2551; note: potency is the fitted concentration of half-maximal effect; % is set by controls: 0 for no effect and ±100 for the full control effect; nearly all actives have a fitted effect of over 60% in size
Target sequence (P51450 whole entry, looked up, the tested form may be a part): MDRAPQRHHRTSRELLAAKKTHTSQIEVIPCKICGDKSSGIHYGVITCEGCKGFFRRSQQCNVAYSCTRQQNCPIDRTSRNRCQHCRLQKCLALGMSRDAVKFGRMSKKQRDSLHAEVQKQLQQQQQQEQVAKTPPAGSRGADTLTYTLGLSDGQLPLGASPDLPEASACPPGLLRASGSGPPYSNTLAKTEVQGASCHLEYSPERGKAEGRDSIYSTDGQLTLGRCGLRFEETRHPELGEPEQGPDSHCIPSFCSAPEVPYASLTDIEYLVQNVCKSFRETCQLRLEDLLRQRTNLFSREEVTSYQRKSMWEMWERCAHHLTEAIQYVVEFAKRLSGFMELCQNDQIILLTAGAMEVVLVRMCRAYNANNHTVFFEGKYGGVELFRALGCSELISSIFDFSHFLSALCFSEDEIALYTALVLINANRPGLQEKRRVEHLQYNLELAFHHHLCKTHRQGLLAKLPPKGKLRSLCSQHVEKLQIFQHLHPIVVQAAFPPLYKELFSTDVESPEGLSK
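Compounds are pin-transferred onto Drosophila Schneider cells expressing a copper-inducible Gal4–ROR gamma transactivation domain fusion. After 1 hr, copper sulfate is added to 700 uM final; luciferase is read 20 hr later.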
Giardia kill: Giardia lamblia killing. activity change, % at 7.66 µM, hits read low. hit rate 0.15% among 340,000. Giardia lamblia trophozoite viability; in the data active = activity change below about -80%; inconclusive = between about -30% and that limit;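 note: parasites exposed to compound for two days anaerobically before the ATP read; % is set by controls: 0 for no effect and ±100 for the full control effect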
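Viability, read as ATP luminescence: trophozoites at 100 cells/well, compound added, 48 hrs anaerobic at 37 deg C, then 15-30 min room-temperature development before reading.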
VP16 counter: counter-screen for ROR gamma inhibitors: Gal4-VP16 reporter; Drosophila S2 Gal4-VP16 UAS-luciferase, luminescence, 20 h; Potency, µM (series often up to 53.6 µM), for the others: at the top dose activity, negative = inhibition, most hits filed as inhibitors; hit rate 3.5% among 310,000;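 note: Gal4-VP16 expression switched on by copper sulfate through the metallothionein promoter; potency is the fitted concentration of half-maximal effect; % is set by controls: 0 for no effect and ±100 for the full control effect; nearly all actives have a fitted effect of over 50% in size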
a7 integrin act: activators of alpha7 integrin expression for muscular dystrophy; alpha7betagal myoblasts, beta-gal FDG fluorescence, 48 h; Potency, µM (titrated, usually from 38.3 µM), inactives show top-dose activation, most hits filed as activators; hit rate 0.064% among 350,000;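 note: potency is the fitted concentration of half-maximal effect; 100% = response of the positive control SU9516; nearly all actives have a fitted effect of over 60% in size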
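Alpha7betagal+/- myoblasts (passage 13) were plated 16-24 hr, then exposed to compounds (1:260 dilution of DMSO stock) for 48 hours at 37C. After MPER lysis, β-galactosidase reporter activity was read as FDG fluorescence (ex 480/em 540) after 30 minutes.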
ERG-DNA inh: ERG Ets/DNA interaction inhibition; fluorescence polarization, His-ERG Ets domain / labelled DNA; P11308; Potency, µM (highest dose often 76.9 µM), for the others: at the top dose FP activity, negative = inhibition, usual class: inhibitors; hit rate 0.028% among 370,000; AID 624246; active = well fitted inhibition curve with a large enough effect in the polarisation, with a control signal flat; inconclusive = small, poorly fitted or top-dose-only effect, or effect the other way, or a change in a side signal; inactive = no such curve, though single readings can be large or run the other way; the % refers to the polarisation;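 note: polarization taken with two DNA probes labelled with fluorescein and Texas red; potency is the fitted concentration of half-maximal effect; % of control where 0% means no effect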
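His-tagged ERG Ets domain (1 uM in the protein solution; 300mM KCl, 50mM Tris-HCl, 1mM EDTA, 1mM DTT, pH 7.5) received compound, then a probe mix of 5 nM fluorescein-DNA and 100nM Texas-615-DNA. Fluorescence polarization was read for both dyes.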
* hit, by the source's call; [ ] = dose if it differs, or a comment. Unless noted, calls come from the whole dose curve; as a rule, active = well fitted curve in the direction sought with a large enough effect; inconclusive = small, poorly fitted or top-dose-only effect, or another doubt; inactive = no such curve, though single readings can be large; an effect the other way counts as inactive or inconclusive.

COc1ccc(-c2cn3cc(C)ccc3n2)cc1Br was read as RORgamma inh inconclusive, Giardia kill inconclusive, VP16 counter 7.08µM*, a7 integrin act inconclusive and ERG-DNA inh -2.8%.
COc1ccc2[nH]c(C)c(CCNS(=O)(=O)c3cc(F)ccc3OC)c2c1 was read as ERG-DNA inh 1.5%.
Nc1cccc(-c2nc3cc(S(=O)(=O)c4ccc5oc(-c6cccc(N)c6)nc5c4)ccc3o2)c1 was read as RORgamma inh 4.47µM*, Giardia kill -6.8, VP16 counter 5.01µM*, a7 integrin act -34.2% and ERG-DNA inh -2.5%.
Screening CCCc1[nH][nH]c(=O)c1C(c1cccc(Cl)c1)C(C#N)C#N (centres undefined) returned RORgamma inh 3.2%, Giardia kill -1.2, VP16 counter 8.9%, a7 integrin act -24.7% and ERG-DNA inh 0.5%.
Screening CN(C)S(=O)(=O)c1ccc(C(=O)NCc2ccc3[nH]c4c(c3c2)CCCC4)cc1 returned RORgamma inh inconclusive, Giardia kill -9.1, VP16 counter -2.7%, a7 integrin act -9.1% and ERG-DNA inh 10.4%.
For CCn1c(=O)c([N+](=O)[O-])c(NCCN(C)C)c2ccccc21 the results were RORgamma inh -11.8%, Giardia kill 4.8, VP16 counter 27.2%, a7 integrin act -14.2% and ERG-DNA inh -11.4%.
`O=C(CSc1ccccc1)NCc1ccc2c(c1)CCN2C(=O)c1ccc(F)cc1` gave ERG-DNA inh -2.4%.
CNC(=S)NNC(=O)c1cccn(Cc2ccc(Cl)cc2Cl)c1=O was read as RORgamma inh 37.4% and VP16 counter -4.4%.
Nc1nc(NC(=O)c2ccc(Cl)cc2)nn1-c1ccccc1 was read as RORgamma inh inconclusive, Giardia kill 15.8, VP16 counter inconclusive, a7 integrin act -6.4% and ERG-DNA inh -3.9%.
`C/C(CC(=O)NC(C)(C)C)=N\NC(=O)c1ccccc1N` gave RORgamma inh inconclusive, Giardia kill 19.6, VP16 counter -2.2%, a7 integrin act -19.9% and ERG-DNA inh 2.9%.
CC(=O)Nc1ccc(NC2=Nc3ccccc3N3C2=Nc2c(c(C)nn2-c2ccccc2)C3c2ccccc2)cc1 (centres undefined) was read as RORgamma inh 0.0891µM*, Giardia kill -14.5, VP16 counter 0.891µM*, a7 integrin act -51.7% and ERG-DNA inh -4.4%.
`COc1ccc(CC(=O)n2c(CC#N)nc3ccccc32)cc1OC` gave RORgamma inh 11.2µM*, Giardia kill -2.4, VP16 counter inconclusive, a7 integrin act 22.4% and ERG-DNA inh 0.4%.
CSCC[C@H](NC(=O)CNC(=O)CNC(=O)[C@H](CO)NC(=O)[C@H](CCCNC(=N)N)NC(=O)[C@H](CO)NC(=O)[C@H](CC(C)C)NC(=O)[C@H](CC(C)C)NC(=O)CNC(=O)[C@H](C)NC(=O)[C@H](CC(C)C)NC(=O)[C@H](CCCNC(=N)N)NC(=O)[C@H](Cc1cnc[nH]1)NC(=O)[C@@H](NC(=O)[C@@H](N)C(C)C)[C@@H](C)O)C(=O)N[C@H](C(=O)N[C@@H](CCCCN)C(=O)N[C@@H](CO)C(=O)N[C@@H](CC(N)=O)C(=O)N[C@@H](Cc1ccccc1)C(=O)N[C@H](C(=O)N1CCC[C@H]1C(=O)N[C@H](C(=O)N[C@@H](CC(N)=O)C(=O)N[C@H](C(=O)NCC(=O)N[C@@H](CO)C(=O)N[C@@H](CCCCN)C(=O)N[C@@H](C)C(=O)N[C@@H](Cc1ccccc1)C(N)=O)C(C)C)[C@@H](C)O)C(C)C)C(C)C was read as RORgamma inh 10.1% and VP16 counter -11.6%.
For S=C1NC2(CCCCC2)N=C1c1ccccc1 the results were RORgamma inh 3.16µM*, Giardia kill -17.6, VP16 counter 3.55µM*, a7 integrin act 12.2% and ERG-DNA inh -8.0%.
Cc1ccc(NC(=O)NC(=S)NC(=O)c2ccccc2)cc1 was read as RORgamma inh 2.51µM*, Giardia kill 26.1, VP16 counter inconclusive, a7 integrin act -6.9% and ERG-DNA inh -1.1%.
Screening COc1ccc(O)c(CN2CCC(n3nccc3NC(=O)CCOc3ccccc3)CC2)c1 returned RORgamma inh 44.2%, Giardia kill 30.7, VP16 counter -16.0%, a7 integrin act -3.1% and ERG-DNA inh 13.7%.
Screening COc1ccc(/C=C(\CC(=O)O)c2nc3ccccc3o2)cc1 returned RORgamma inh 17.4%, Giardia kill 2.3, VP16 counter 4.7%, a7 integrin act 9.1% and ERG-DNA inh -9.8%.
`O=c1ccsn1Cc1ccccc1` gave RORgamma inh 2.24µM*, Giardia kill 5.4, VP16 counter 4.47µM*, a7 integrin act -48.3% and ERG-DNA inh -4.4%.
For O=C(O)c1ccc(N=Nc2c(O)ccc3ncccc23)cc1 the results were RORgamma inh 1.12µM*, Giardia kill -10.0, VP16 counter 3.16µM*, a7 integrin act 19.3% and ERG-DNA inh 1.1%.
